Rows were chosen to be rich in hits. Some 2.8% of all compounds tested hit in one or more screens of this group.
ATXN viability: Viability Counterscreen for Primary qHTS for Inhibitors of ATXN expression. Potency, µM (doses to about 56.7 µM), most hits filed as cytotoxic. 0.49% of 400,000 active. S2 cells (HEK-293 line with an ATXN2-luciferase reporter) viability, CellTiter-Fluor protease fluorescence, 24 h; also: potency is read from the fitted curve at half-maximal effect; nearly all actives have a fitted effect of over 40% in size
Six1-Eya2 blk: qHTS Assay for Inhibitors of the Six1/Eya2 Interaction. AID 651725, 2012. Homeobox protein SIX1 (Homo sapiens) + Protein phosphatase EYA2 (Homo sapiens), …. AlphaScreen GST-Six1/His-Eya2 binding, biochemical; stronger effect = lower value. 0.56% of 360,000 active. activity change, % (test concentration not listed); in the data active = activity change below about -65%; inconclusive = mostly about -30% to -63%; also: % is scaled to controls: 0 for no effect and ±100 for the full control effect
Target sequence (O00167 whole entry, looked up): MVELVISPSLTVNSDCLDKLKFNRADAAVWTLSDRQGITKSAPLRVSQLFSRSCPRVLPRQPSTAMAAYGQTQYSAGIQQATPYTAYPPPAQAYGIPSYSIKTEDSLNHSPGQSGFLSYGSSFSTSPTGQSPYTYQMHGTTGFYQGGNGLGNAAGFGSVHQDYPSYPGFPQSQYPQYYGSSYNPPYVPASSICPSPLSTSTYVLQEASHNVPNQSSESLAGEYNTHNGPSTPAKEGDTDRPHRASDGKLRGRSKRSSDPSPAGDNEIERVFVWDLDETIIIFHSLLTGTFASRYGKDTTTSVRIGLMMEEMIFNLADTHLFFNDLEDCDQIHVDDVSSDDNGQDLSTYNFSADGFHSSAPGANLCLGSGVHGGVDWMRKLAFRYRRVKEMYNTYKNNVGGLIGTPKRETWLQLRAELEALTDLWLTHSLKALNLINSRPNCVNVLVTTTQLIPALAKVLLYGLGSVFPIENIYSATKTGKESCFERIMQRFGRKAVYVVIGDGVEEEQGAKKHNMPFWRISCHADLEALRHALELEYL
Target sequence (Q15475 whole entry, looked up): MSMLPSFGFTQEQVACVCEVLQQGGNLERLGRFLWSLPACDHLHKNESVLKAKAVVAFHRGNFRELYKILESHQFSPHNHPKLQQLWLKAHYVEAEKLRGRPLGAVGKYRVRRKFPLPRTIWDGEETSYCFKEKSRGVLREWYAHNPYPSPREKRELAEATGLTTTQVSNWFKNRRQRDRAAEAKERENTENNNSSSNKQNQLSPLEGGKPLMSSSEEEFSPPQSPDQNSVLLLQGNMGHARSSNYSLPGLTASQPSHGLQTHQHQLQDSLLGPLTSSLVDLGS
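Compounds are tested against tagged Six1 and Eya2 proteins bridged by glutathione donor and nickel acceptor beads; after a one-hour incubation at 37 °C without light, AlphaScreen emission is recorded.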
TGFb SMAD3 inh: qHTS for Inhibitors of TGF-b; HepG2 CAGA-GFP TGF-b/SMAD3 reporter, GFP fluorescence, 18 h; TGF-beta stimulated, 500 pg/mL final; Potency, µM (doses to about 46.1 µM), inactives show at the highest dose activity, negative = inhibition, most hits filed as inhibitors; 1.2% of 410,000 active; AID 588855, 2011; also: potency is read from the fitted curve at half-maximal effect; % is scaled to controls: 0 for no effect and ±100 for the full control effect; nearly all actives have a fitted effect of over 65% in size
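First, reporter cells (HEPG2 CAGA-GFP) rested 2 h at 37 degrees C. Next, compounds were pinned in and TGF-beta added to 500 pg/mL final. After 18 h, GFP was imaged per cell and summed per well.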
ATXN2 expr inh: Primary qHTS for Inhibitors of ATXN expression; HEK-293 ATXN2-luciferase reporter, luminescence, 24 h; 0.72% of 360,000 active; Potency, µM (doses to about 57 µM), inactives show at the highest dose activity change, negative = inhibition, most hits filed as inhibitors; also: potency is read from the fitted curve at half-maximal effect; % is scaled to controls: 0 for no effect and ±100 for the full control effect; nearly all actives have a fitted effect of over 55% in size
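qHTS (up to 57 uM final) was run with 24 h compound exposure of reporter cells at 37 °C. Each well was multiplexed: SteadyGlo luminescence measured ATXN2-luciferase expression after a fluorogenic Gly-Phe-AFC viability readout (25 uM final).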
HepG2 tox: qHTS for Inhibitors of TGF-b: Cytotox Counterscreen. HepG2 CAGA-GFP viability, ATP luminescence, 18 h. Potency, µM (doses to about 46.1 µM), for inactives: top-dose activity change, negative = cytotoxicity, hits mostly cytotoxic. 0.76% of 410,000 active; also: potency is read from the fitted curve at half-maximal effect
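HepG2 CAGA-GFP cells (1000/well, DMEM with 1% FBS) received compound, then TGF-beta at 500 pg/mL final, and were incubated 18 hours at 37 degrees C. Viability was read by CellTiter-Glo luminescence. Media-only wells were set as complete cell-killing and DMSO as no toxicity.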
CtBP-E1A inh: qHTS Assay for Inhibitors of the CtBP/E1A Interaction | AlphaScreen GST-E1A/His-CtBP binding, 1536-well; stronger effect = lower value | activity change, % (concentration not given with the values) | CtBP / adenovirus E1A interaction (AlphaScreen) | 0.49% of 340,000 active | AID 651724, 2012; in the data active = activity change below about -65%; inconclusive = mostly about -30% to -63%; also: % is scaled to controls: 0 for no effect and ±100 for the full control effect
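In 5 uL wells, 23 nL compound meets equimolar GST-E1A and His-CtBP (5X stock 125 nM each) for 2 h, 37 °C. Beads (5X, 50 ug/mL) then 1 h, 37 °C, dark.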
The depositor's hits bear a star; i = inactive; ? = inconclusive; nt = not tested or not shown; ! = not active in a repeat; [ ] = dose if it differs, or a comment. Unless noted, calls follow the shape of the dose curve; as a rule, active = well fitted curve in the direction sought with a large enough effect; inconclusive = small, poorly fitted or top-dose-only effect, or another doubt; inactive = no such curve, though single readings can be large; an effect the other way counts as inactive or inconclusive.

SMILES	ATXN viability	Six1-Eya2 blk	TGFb SMAD3 inh	ATXN2 expr inh	HepG2 tox	CtBP-E1A inh
CCOC(=O)c1ccc(N=c2sc(C(=O)OC)cc(=O)n2-c2ccc(C(=O)OCC)cc2)cc1	?	-4.1	?	?	-34.8%	5.8
O=[N+]([O-])c1ccccc1S(=O)(=O)N1CCN(Cc2cc3c(cc2O)OCO3)CC1	i	-12.5	-0.4%	8.2%	-21.0%	-12.7
Cc1cccc(C=NNc2cc(N3CCOCC3)nc(OCCc3ccccn3)n2)c1	nt	nt	nt	0.968µM*	nt	nt
COc1ccc(-c2cn3c(n2)sc2cc(C(=O)Nc4c(C)cccc4C)ccc23)cc1	nt	nt	?	nt	-25.2%	nt
Cc1cccc(-c2nnc3sc(-c4ccccc4C)nn23)c1	i	-15.0	-3.8%	-18.0%	12.6µM*	-1.9
Cc1ccc(-n2ncc3c(NC4CCCCCC4)ncnc32)cc1Cl	i	nt	-29.6%	68.0%	-29.7%	nt
COc1ccc2nc(NC(=O)c3ccoc3C)sc2c1	?	-2.4	?	?	7.94µM*	-2.5
CNc1ccc(C=C2C=CC=C2)cc1	nt	nt	-24.1%	nt	-4.2%	nt
CCN(C(=O)Cn1c(SCC(=O)Nc2ccc(OC)cc2)nc2ccccc21)c1cccc(C)c1	?	nt	-13.0%	-10.8%	-15.0%	nt
CCC(C)[C@H]1COCCS(=O)(=O)N1Cc1ccc(Cl)cc1Cl (some centres not stated)	i	13.2	10µM*!	-9.4%	-31.7%	-2.7
COc1ccc2[nH]c3c(N4CCN(Cc5ccc6c(c5)OCO6)CC4)ncnc3c2c1	?	-65.1*	?	28.2µM*	-43.8%	?
CCCOc1cc(C)c(S(=O)(=O)NC2CC(C)(C)NC(C)(C)C2)cc1C	i	0.2	?	2.5%	11.2µM*	-0.9
Cc1ccc(Cl)cc1NC(=O)C[n+]1ccc(Cc2ccc([N+](=O)[O-])cc2)cc1	i	-6.8	-25.0%	-19.5%	-20.4%	-15.8
COc1cccc(/C=N/NC(=O)CNC(=O)CCc2ccccc2)c1O	?	-69.2*	?	nt	-10.1%	nt
COc1cc2c3nnc(-c4ccc(F)cc4)c-3cn(Cc3ccc(C)cc3)c2cc1OC	i	-3.3	51.4%	17.8µM*	11.2µM*	1.3
COc1ccccc1-c1ccnc(-n2ncc(C(=O)NC3CCCN(Cc4ccccc4)C3)c2C)n1 (configuration not stated)	i	nt	nt	nt	nt	nt
CCOc1ccccc1NC(c1nnc(-c2ccccc2)o1)c1ccc(F)cc1Cl (configuration not stated)	i	nt	-0.3%	12.5%	-11.9%	nt
CCOc1ccc(N=C(C)Nc2ccc(OCC)cc2)cc1	i	nt	nt	nt	nt	nt
COc1ccc(NC(=O)C(=O)NCCC2CCCCN2S(=O)(=O)c2ccc(F)cc2)cc1 (configuration not stated)	i	7.1	-17.0%	2.51µM*	4.1%	-16.0
Cn1cnc([N+](=O)[O-])c1Oc1cccc2ccccc12	?	-3.4	?	?	-75.0%	-3.8
CCn1c(=O)c([N+](=O)[O-])c(Cl)c2ccccc21	35.5µM*	-12.9	?	-5.3%[11.3 µM]	-57.0%	1.9
Cc1ccc(C)c(C(=O)CSc2nnnn2C(C)C)c1	i	5.0	-1.8%	20.6%	-13.6%	11.1
Cc1cc(=O)[nH]c2c(N=Nc3ccc(O)cc3)c(N)nn12	?	-77.4*	11.9%	nt	8.4%	nt
COC(C)=O	i	nt	nt	nt	nt	nt
c1ccc(COc2ncnc3c2ncn3CCCNC2CCN(Cc3ccccc3)CC2)cc1	nt	-15.5	14.1µM*	25.1µM*	15.8µM*	-4.0
SMILES	ATXN viability	Six1-Eya2 blk	TGFb SMAD3 inh	ATXN2 expr inh	HepG2 tox	CtBP-E1A inh
O=S(=O)(NCC(Nc1ccc(Cl)cc1)c1ccccc1)c1ccc(Cl)cc1 (configuration not stated)	i	4.3	12.6µM*	?	-65.6%	8.0
CS(=O)(=O)c1ccc(C(=O)OCC(=O)N2CCCC2)cc1[N+](=O)[O-]	nt	nt	11.2µM*	nt	-101.9%	nt
Cc1ccc2cc(CNC(C)CO)c(N3CCC(O)CC3)nc2c1 (configuration not stated)	i	nt	nt	nt	nt	nt
CCCCCn1c(NCc2ccccc2OC)nc2ccccc21	?	nt	15.8µM*	?	-43.4%	nt
O=C1CC(O)(C(F)F)Oc2ccc3ccccc3c21 (configuration not stated)	i	-0.1	-21.4%	-6.1%	-35.5%	-0.4
Cc1nc2ccc(NC(=O)c3ccc(S(=O)(=O)N(C)c4ccccc4)cc3)cc2s1	?	-6.5	?	29.9µM*	0.9%	-4.9
CNc1ccc(C=O)cc1I	nt	nt	-2.3%	nt	1.7%	nt
CCOc1ccc2nc(N3CCCC(C(=O)Nc4ccc(Br)c(C)c4)C3)sc2c1 (configuration not stated)	nt	nt	48.6%	nt	-0.6%	nt
Cc1ccc(-c2nc(-c3ccccn3)no2)cc1Cl	i	-5.3	-2.3%	10µM*	11.2µM*	2.2
CC(=O)Nc1c(C)nn(-c2ccccc2)c1N1CCC(C(=O)Nc2ccc(Cl)cc2C)CC1	nt	nt	-17.5%	nt	1.1%	nt
CCCCc1cc(=O)oc2cc(C)c3c(C)coc3c12	i	nt	4.2%	2.5%	-3.7%	nt
O=C1C(Cl)=C(NCCCO)C(=O)c2ccccc21	i	-19.3	?	-36.9%	-94.6%	?
CCOC(=O)N1CCN(Cc2nc3cc(NC(=O)CC)ccc3n2C(C)C)CC1	nt	nt	8.91µM*	nt	-22.7%	nt
CSC(=S)NN=C(C)c1cccc(C)n1	?	-91.2*	?	?	-62.8%	-92.5*
O=C(Nc1ccc(Cl)c(C(F)(F)F)c1)C1Cc2c(-c3ccc4c(c3)OCO4)ccnc2O1 (configuration not stated)	i	-8.1	11.2µM*	?	-30.6%	-12.3
Brc1ccc2nc(-c3ccco3)c(CC3CCCCC3)n2c1	i	-11.8	11.2µM*	-4.7%	-31.4%	1.1

Screening data (PubChem BioAssay)
